The record followed here is PubChem BioAssay AID2508 (National Center for Advancing Translational Sciences (NCATS), 2010).

Records with an inconclusive call do not appear. Active and inactive are the calls of the source. The call rests on the fitted dose curve; in most records, active means well fitted inhibition curve with a large enough effect; inconclusive means small, poorly fitted or top-dose-only effect, or effect the other way; inactive means no such curve, though single readings can be large or run the other way.

This experiment is described as follows: Confirmatory Assay for General miRNAs Modulators and/or Inhibitors/Activators of miR-21. The conditions noted are these: HeLa miR-21 FLuc reporter, luminescence, 48 h; series mostly up to 38.3 µM; activity change, negative = inhibition: at the top concentration. The text has this: MLSCN Grant: 1 R21 NS059478-01 Assay Provider: Qihong Huang, The Wistar Institute NCGC Assay Overview: MicroRNAs (miRNAs) are endogenously encoded small (~20-25 nucleotides), nonprotein-coding RNAs that are involved in post-transcriptional repression of target messenger RNAs (mRNAs) (Le and Hannon, 2004). Estimated to be involved in the regulation of 30% of all protein-coding mRNAs (Filipowicz et al., 2008), miRNAs play a significant role in many biological processes including cellular differentiation and tissue development (Ghildiyal and Zamore, 2009).
NCGC Assay Protocol Summary: Reagents: HeLa cells stably expressing firefly luciferase (FLuc) under the control of a CMV promoter (upstream) and a miR-21 binding sequence directly downstream of the gene. These cells endogenously express miR-21. Control compounds used were compound C3 (provided by collaborator), N6-phenyladenosine (MP Biomedicals, 0215379625), and DMSO. Assay Summary: 6uL of HeLa miR-21-FLuc cells in assay buffer (DMEM, Invitrogen #21063-029; 10% FBS, HyClone #SH30071.03) were dispensed at 2000cells/well (3.3 x 10^5 cells/mL) into Greiner solid-white TC-treated 1536-well plates using a Multidrop Combi (Thermo Fisher Scientific). Plates were incubated for one hour at 37 degree Celsius, 95% humidity, 5% CO2. These assay plates were then treated with 23nL of compound or DMSO using a Kalypsys pin tool, which allows for delivery of a 24-point titration of each compound to the assay plate, with a final compound concentration ranging from approximately 40uM to 5pM. Assay plates were then incubated for 48 hours. After incubation, plates were allowed to come to RT for one hour prior to delivery of 3uL of 3X luciferase detection reagent. After a 15 minute incubation to allow for cell lysis, luciferase activity was measured using a ViewLux CCD imager (PerkinElmer), with an average exposure time of 2-12 seconds. Keywords: NIH Roadmap, MLPCN, MLSMR, qHTS, miR-21, microRNA, firefly luciferase, FLuc.
On to `COc1ccc(OCC(=O)Nc2ccc(-c3nc4cc(Cl)ccc4o3)cc2)cc1`, for which the Potency is 0.503 µM (active).
On the same count and under the same terms, as for `COc1ccc(NC(=O)CSc2nnc(-c3cccs3)o2)cc1`, the figure is 10 µM (active); as for `COc1ccc(NC(=O)CSc2nc(SC)ns2)c(OC)c1`, 4 µM (active).
On to `COc1ccccc1NC(=O)C/C(C)=N/NC(=O)c1ccccn1`, for which the “activity change, negative = inhibition” value was -5.3% (inactive).
Turning to `Cc1ccccc1Nc1nc(N)nc(CN(C)c2ccccc2)n1`, the Potency is 11.3 µM (active).
For the compound `Nc1c(-c2nc(-c3cccs3)no2)nnn1-c1cccc(F)c1`, the Potency was 0.318 µM (active).
Still for that read-out and setting: to `Cc1ccc(CNc2nc(-c3ccco3)nn2S(C)(=O)=O)cc1` belongs 4 µM (active).
For the compound `Nc1c(C(=O)Nc2ccccc2Br)sc2nc(-c3cccs3)ccc12`, the “activity change, negative = inhibition” value is -42.2% (inactive).
Take `CCC(=O)n1nc(-c2cccnc2)nc1NCc1ccc(F)cc1`: the “activity change, negative = inhibition” value is -17% (inactive).
Turning to `COc1ccc(OCC(=O)Nc2ccc(-c3nc4cc(C)c(C)cc4o3)cc2)cc1`, the Potency was 0.4 µM (active).
For the compound `CC1=C(c2ccc(C)c(C)c2)S(=O)(=O)N=C1N1CCC(C(=O)NCCc2ccc(Cl)cc2)CC1`, the “activity change, negative = inhibition” value is 27.4% (inactive).
Consider `Cc1cccc(OCc2nnc(SCC(=O)Nc3ccc(N4CCOCC4)cc3)o2)c1`, for which the “activity change, negative = inhibition” value is -7.71% (inactive).
As for `COc1ccc(C(=O)Nc2nnc(C(C)C)s2)cc1OC`, the Potency is 17.9 µM (active).
As to `NC(=O)c1ccccc1NC(=O)c1ccc(-c2ccc(Br)cc2)o1`, the Potency was 2.83 µM (active).
In the case of `CC(C)(C)C1CCc2nc(NC(=O)Cc3cn4ccsc4n3)sc2C1` (configuration not stated), the Potency was 11.3 µM (active).
Regarding `Cc1cc(C)cc(NC(=O)CSc2nnc(CNC(=O)c3ccco3)o2)c1`, the “activity change, negative = inhibition” value was 1.68% (inactive).
`Cc1c(-c2nc(-c3ccc(C(F)(F)F)cc3)no2)n(C)oc1=O`: the Potency is 0.318 µM (active).
For `CC(=O)Nc1nc2c(C)cc(NC(=O)C3CCCCC3)cc2s1`, the Potency is 1.79 µM (active).
On the same count and under the same terms, as for `Cc1c(-c2nsc(NC(=O)c3cccs3)n2)nnn1-c1ccc(Cl)cc1`, the figure is 14.2 µM (active); as for `Cn1c(=O)[nH]c2cc(-c3noc(-c4ccc(F)cc4)n3)ccc21`, 10 µM (active).
On the same count and under the same terms, as for `COc1ccccc1C(=O)n1nc(-c2ccco2)nc1NCc1ccc(Cl)cc1`, the figure is 12.6 µM (active).
With `O=C(CSc1nnc(-c2ccc(C(F)(F)F)cn2)o1)Nc1cccc(Cl)c1`, the Potency was 2.25 µM (active).
In the case of `Cc1ccc(-c2nsc(SCC(=O)Nc3ccc4c(c3)OCO4)n2)cc1`, the Potency is 17.9 µM (active).
Regarding `COc1ccc(NC(=O)c2ncn(-c3ccccc3)n2)cc1Cl`, the Potency was 12.6 µM (active).
The same measure, in the same setting: as for `CCc1ccc2oc(C(=O)Nc3nonc3CC)c(C)c2c1`, the figure is 7.11 µM (active).
Regarding `c1ccc(C2=Nn3c(nnc3-c3cc(-c4ccccc4)n[nH]3)SC2)cc1`, the “activity change, negative = inhibition” value was 11.4% (inactive).
As for `O=C(CSc1nnc(-c2ccc(Cl)cc2)o1)Nc1ccc(F)cc1`, the Potency was 1.79 µM (active).
For `Cc1cccc(-n2nnc(-c3nc(-c4cccs4)no3)c2N)c1`, the Potency is 0.634 µM (active).
For the compound `CCc1cccc(-n2nnc(-c3nsc(NC(=O)c4cccs4)n3)c2C)c1`, the Potency is 10 µM (active).
Still for that read-out and setting: to `COc1cccc(NC(=O)CSc2nnc(-c3cccs3)o2)c1` belongs 6.34 µM (active).
In the case of `Cc1ccc(NC(=O)Cn2nnc(-c3nc(-c4ccc(Cl)cc4)no3)c2N)cc1C`, the “activity change, negative = inhibition” value is -16.5% (inactive).
On to `O=C(Nc1nnc(S(=O)(=O)N2CCCC2)s1)c1ccc(F)cc1`, for which the “activity change, negative = inhibition” value was -23.8% (inactive).
